This assay has as its system TYKNU. In words: fractional viability relative to vehicle; TYKNU is a high-grade serous ovarian cancer line; higher = less growth inhibition. The following applies: 72 h. An outline of the steps: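 Drug treatment lasted 72 h, with cells grown at 37 °C in 5% CO2 in RPMI 1640 supplemented with 10% FBS. Beforehand, TYKNU control cells or their lentiCRISPRv2 knockout derivatives had been seeded at 500 cells per well into drug-stamped 384-well plates carrying a ~2100-compound library at 2 or 10 μM, in duplicate. Viability came from Cell Titer Glo luminescence, with averaged duplicate treatment wells normalised to duplicate control wells in the same plate position.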

[1] abbreviates: 2uM, genotype: DNM1L knockout (sgDNM1L #1).
Where [2] appears, read: 2uM, genotype: sgCTRLA1 (non-targeting control).
Setting [3] is: 10uM, genotype: DNM1L knockout (sgDNM1L #1).
Where [4] appears, read: 10uM, genotype: sgCTRLA1 (non-targeting control).

Where a name gives a salt, the structure may show the parent alone. Over roughly 2,000 compounds, “fractional viability relative to vehicle” has its median near 0.91; the lowest 2% begin near 0.045. The sample as a whole holds a higher share of the lowest values than the screen did.

Fractional viability data for 23 molecules are collected here from the supplement of paper PMC5919970.

On to `Cc1nc(-c2cccnc2)sc1C(=O)Nc1ccccc1-c1cn2c(CN3CCOCC3)csc2n1`, for which the fractional viability reads like this: under setting [1], 0.821; under setting [2], 0.932; under setting [3], 0.858; under setting [4], 0.78.

On to `O=C(Nc1ccccc1-c1cn2c(CN3CCNCC3)csc2n1)c1cnc2ccccc2n1`, for which the fractional viability runs as follows: under setting [1], 0.608; under setting [2], 0.845; under setting [3], 0.0197; under setting [4], 0.00961.

`Cn1c2ccccc2c2c3c(c4c5ccccc5n(CCC#N)c4c21)CNC3=O`: the fractional viability by setting is: under setting [1], 0.64; under setting [2], 1.01; under setting [3], 0.671; under setting [4], 0.79.

On to `Cn1cncc1[C@@](N)(c1ccc(Cl)cc1)c1ccc2c(c1)c(-c1cccc(Cl)c1)cc(=O)n2C` [Tipifarnib], for which the fractional viability was 0.472 under setting [1], 0.64 under setting [2], 0.272 under setting [3] and 0.366 under setting [4].

As to `Cc1nnc(C(C)C)n1C1C[C@H]2CC[C@@H](C1)N2CC[C@H](NC(=O)C1CCC(F)(F)CC1)c1ccccc1` (stereo in doubt) [Maraviroc], the fractional viability reads like this: under setting [1], 0.973; under setting [2], 1.15; under setting [3], 0.873; under setting [4], 1.03.

As for `Cc1cc(-c2ncc(CC(=O)Nc3ccc(-c4cnccn4)cn3)cc2C)ccn1`, the fractional viability under setting [1] was 0.863, the fractional viability under setting [2] came to 1.1, the fractional viability under setting [3] came to 0.665 and the fractional viability under setting [4] was determined as 0.746.

On to `CC(C)c1onc(-c2c(Cl)cccc2Cl)c1COc1ccc(/C=C/c2cccc(C(=O)O)c2)c(Cl)c1`, for which the fractional viability is, setting by setting: under setting [1], 0.953; under setting [2], 1.1; under setting [3], 0.781; under setting [4], 1.09.

Take `c1ccc(Cn2c(-c3ccc(OC[C@H](C4CCNCC4)n4c(-c5ccccc5)nc5ccccc54)cc3)nc3ccccc32)cc1` [Deltarasin]: the fractional viability worked out at 0.887 under setting [1], 0.966 under setting [2], 0.0145 under setting [3] and 0.0132 under setting [4].

For `c1cc(-c2cnn3cc(-c4ccc(OCCN5CCCCC5)cc4)cnc23)ccn1` [Dorsomorphin (Compound C)], the fractional viability was 0.845 under setting [1], 0.916 under setting [2], 0.552 under setting [3] and 0.503 under setting [4].

As to `C/C(=N\NC(=S)N1CCC1)c1ccccn1`, the fractional viability was found to be 0.171 under setting [1], 0.137 under setting [2], 0.225 under setting [3] and 0.167 under setting [4].

For `Fc1ccc2[nH]ccc2c1-c1nc(N2CCOCC2)c2sc(CN3CCN(CC4CC4)CC3)cc2n1`, the fractional viability reads like this: under setting [1], 0.883; under setting [2], 0.947; under setting [3], 0.634; under setting [4], 0.711.

As for `O=C(NC1CCN(CCCCC2(C(=O)NCC(F)(F)F)c3ccccc3-c3ccccc32)CC1)c1ccccc1-c1ccc(C(F)(F)F)cc1` [Lomitapide Mesylate], the fractional viability by setting is: under setting [1], 0.573; under setting [2], 0.79; under setting [3], 0.0435; under setting [4], 0.0328.

On to `O=C(O)c1cc(=O)c2ccccc2o1` [Chromocarb], for which the fractional viability reads like this: under setting [1], 0.948; under setting [2], 1.07; under setting [3], 0.923; under setting [4], 1.05.

`CC(=O)c1cc2c(o1)C(=O)c1ccccc1C2=O` [Napabucasin] showed a fractional viability under setting [1] of 0.0305, a fractional viability under setting [2] of 0.0196, a fractional viability under setting [3] of 0.018 and a fractional viability under setting [4] of 0.0135.

In the case of `O=C1c2ccccc2C(=O)c2c1ccc(O)c2O` [Alizarin], the fractional viability reads like this: under setting [1], 0.834; under setting [2], 1.1; under setting [3], 0.8; under setting [4], 1.06.

With `Cc1ccc(NC(=O)c2cccc(C(C)(C)C#N)c2)cc1Nc1ccc2ncn(C)c(=O)c2c1`, the fractional viability stood at 0.244 under setting [1], 0.283 under setting [2], 0.27 under setting [3] and 0.31 under setting [4].

For the molecule `CCNC(=O)C#Cc1ccc2c(C(=Nc3ccc(CN(C)C)cc3)c3ccccc3)c(O)[nH]c2c1`, the fractional viability is, setting by setting: under setting [1], 0.122; under setting [2], 0.0962; under setting [3], 0.0494; under setting [4], 0.0319.

Consider `CN(C)Cc1cccc(N=C(c2ccccc2)c2c(O)[nH]c3cc(C(=O)N(C)C)ccc23)c1`, for which the fractional viability came out at 1.01 under setting [1], 0.843 under setting [2], 0.588 under setting [3] and 0.574 under setting [4].

Regarding `O=C([C@@H](Cc1cccc(C(F)(F)F)c1)NS(=O)(=O)c1cc(F)c2c(c1)CCNC2)N1CCCC1`, the fractional viability under setting [1] was determined as 0.927, the fractional viability under setting [2] worked out at 1.04, the fractional viability under setting [3] stood at 0.863 and the fractional viability under setting [4] is 0.888.

For the molecule `CC(C)CCNC(=O)[C@H](CC(C)C)NC(=O)[C@H]1O[C@@H]1C(=O)O` [Loxistatin Acid (E-64C)], the fractional viability by setting is: under setting [1], 0.865; under setting [2], 0.938; under setting [3], 0.959; under setting [4], 0.802.

The molecule `CCCCC(=O)N(Cc1ccc(-c2ccccc2-c2nnn[nH]2)cc1)[C@H](C(=O)O)C(C)C.CCOC(=O)[C@H](C)C[C@@H](Cc1ccc(-c2ccccc2)cc1)NC(=O)CCC(=O)O` showed a fractional viability under setting [1] of 0.864, a fractional viability under setting [2] of 0.941, a fractional viability under setting [3] of 0.769 and a fractional viability under setting [4] of 0.732.

Take `CN1CCN(S(=O)(=O)c2ccc(-c3cnc(N)c(C(=O)Nc4cccnc4)n3)cc2)CC1`: the fractional viability reads like this: under setting [1], 0.731; under setting [2], 1.08; under setting [3], 0.346; under setting [4], 0.474.

Consider `O=C(O)C(Cc1ccccc1[N+](=O)[O-])=NNc1nc(-c2ccc(Cl)c(Cl)c2)cs1` (mixture of isomers), for which the fractional viability stood at 0.727 under setting [1], 0.775 under setting [2], 0.717 under setting [3] and 0.573 under setting [4].
